Sampled rows, rich in hits. Any-hit rate of the full collection: about 17%.
TDP1 block: inhibitors of human tyrosyl-DNA phosphodiesterase TDP1; Q9NUW8; recombinant TDP1, AlphaScreen DNA substrate cleavage; Potency, µM (top dose mostly 130 µM), inactives show at the top dose activity change, negative = inhibition, most hits filed as inhibitors; 350,000 tested, 0.28% active; AID 485290; further: on the % scale 0 is the no-effect control and ±100 the full control effect; nearly all actives have a fitted effect of over 40% in size
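Steps: enzyme plus compound, 15 min RT; add biotin/phosphotyrosine-FITC oligonucleotide (15 nM final), react 5 min; add donor/acceptor beads (10 ug/ml final), 10 min; read AlphaScreen. Tdp1 at 1 nM final.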
ClpP mod: qHTS Assay for Activators of ClpP | Potency, µM (titrated, usually from 57.5 µM), without a hit: at the top dose activity change, negative = active | purified B. subtilis ClpP, FRET peptide cleavage, 20 min | ATP-dependent Clp protease proteolytic subunit (Bacillus subtilis (strain 168)), P80244 | 340,000 tested, 1.9% active | AID 651965, 2013; active means well fitted falling curve with a large enough effect; inconclusive means small, poorly fitted or top-dose-only effect; inactive means no such curve, though single readings can be large or run the other way; further: the source files actives as falling curves though it sought activators and does not explain the sign; nearly all actives have a fitted effect of over 65% in size
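FRET quenching reversal measured ClpP activation: 10 microg/mL B. subtilis ClpP at pH 8 with the FRET-FV decapeptide, read at 430 nm after 320 nm excitation. The 20-min minus 0-min signal was scaled between DMSO/no-enzyme wells and ADEP (5.8 microM final).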
TDP1 cell noCPT: qHTS for Inhibitors of human tyrosyl-DNA phosphodiesterase 1 (TDP1): qHTS in cells in absence of CPT; 420,000 tested, 15% active; Potency, µM (doses to about 46.2 µM), without a hit: at the highest dose activity change, negative = growth inhibition, most hits filed as inhibitors; AID 686978, 2013; DT40 Tdp1-/- hTDP1 cells, no CPT, ATP luminescence, 48 h; further: on the % scale 0 is the no-effect control and ±100 the full control effect; nearly all actives have a fitted effect of over 55% in size
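Chicken DT40 Tdp1-/- cells complemented with human TDP1, screened without camptothecin (DMSO vehicle only), 400 cells/well. Compounds pin-transferred, cells incubated at 37 °C for at least 48 hr. Growth read as ATP-dependent luminescence (CellTiter-Glo, 30 min at RT).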
TDP1 cell CPT: growth inhibition of DT40 Tdp1-/-;hTDP1 cells with camptothecin (screen for TDP1 inhibitors). chicken DT40 Tdp1-/-;hTDP1 cells + 20 nM CPT, ATP luminescence, 48 h. Potency, µM (highest dose often 46.2 µM), inactives show top-dose activity change, negative = growth inhibition, most hits filed as inhibitors. 420,000 tested, 12% active; further: on the % scale 0 is the no-effect control and ±100 the full control effect; nearly all actives have a fitted effect of over 55% in size
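Chicken DT40 Tdp1-/- cells complemented with human TDP1, 400 cells/well, exposed to compounds plus 20 nM camptothecin for at least 48 h at 37 C; viability read as ATP content by CellTiter-Glo luminescence.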
The depositor's hits bear a star; ? = inconclusive; nt = no result shown; [ ] = dose if it differs, or a comment. Unless noted, the call rests on the fitted dose curve; in most records, active means well fitted curve in the direction sought with a large enough effect; inconclusive means small, poorly fitted or top-dose-only effect, or another doubt; inactive means no such curve, though single readings can be large; an effect the other way counts as inactive or inconclusive. Potency means the concentration at half of the fitted maximal effect.

SMILES	TDP1 block	ClpP mod	TDP1 cell noCPT	TDP1 cell CPT
COCCN(CCOC)C(=O)c1c[nH]c2ccc(S(=O)(=O)N(C)c3ccc(F)cc3)cc2c1=O	1%	32µM*	0%	10%
Cc1ccc(C(=O)OCC(=O)Nc2ccccc2)cc1NC(=O)c1ccco1	4%	27%	-4%	-9%
NC(=S)NNc1cccc2cccnc12	3%	-1%	12µM*	6.5µM*
CCCC(=O)Nc1nnc([C@H]2C[C@H](O)[C@@H](CO)O2)s1	nt	-2%	-2%	-1%
O=C(Nc1nnc(C(F)(F)F)s1)c1ccc(Br)s1	5%	-8%	15µM*	13µM*
O=C(N/N=C/c1cccnc1)c1cc(-c2ccc(Cl)cc2)nc2ccccc12	nt	-1%	8.2µM*	?
Nc1ccc(-c2nc3c(Cl)c(N)ccc3[nH]2)cc1	-2%	28µM*	-18%	?
COc1cc(S(=O)(=O)NCCOC23CC4CC(CC(C4)C2)C3)c(OC)cc1Cl	5%	-1%	10µM*	15µM*
O=C(NCC1CCN(Cc2ccccc2F)CC1)Nc1cccc(Br)c1	nt	-10%	16µM*	?
NC(=O)Cn1ccc(O)c(Cc2ccc(Cl)cc2Cl)c1=O	nt	-1%	-3%	-36%
CCOc1ccc(/C=C2/SC(=S)N(CCC(=O)Nc3ccc(C(=O)O)cc3)C2=O)cc1	10µM*	-3%	11%	4%
CN(C(=O)CSc1nnc(COc2ccccc2)o1)c1ccccc1	0%	-3%	-14%	-17%
COc1ccc(NC(=O)N2CCN(c3cccc(C(F)(F)F)c3)CC2)cc1OC	8%	-13%	12µM*	?
CCCCCCn1cc(CN2CC(N3CCN(CCO)CC3)CS2(=O)=O)nn1 (centres undefined)	nt	0%	-17%	2%
CC(C)CCNC(=O)COc1ccc(C(=O)c2ccccc2)cc1	-5%	1%	?	18µM*
COC(=O)c1ccccc1NC(=O)CCCn1c(C)c2cnn(-c3ccccc3)c(=O)c2c1C	-3%	1%	-17%	-21%
O=S(=O)(c1cccc(Cl)c1)N1CCN(c2nc(-c3ccccc3)nc3ccccc23)CC1	1%	0%	?	?
CC(=O)c1cccc(-c2ccnc3c2CC(C(=O)Nc2cccc(NS(C)(=O)=O)c2)O3)c1 (centres undefined)	nt	0%	9.2µM*	15µM*
CCn1c(=O)cc(SCC(=O)NCCc2cccc(C)c2)c2ccccc21	0%	-20%	?	?
COc1ccc(/C(C)=N/NC(=S)NCCc2ccccc2)c(O)c1	nt	nt	0.58µM*	0.65µM*
Cc1ccc(S(=O)(=O)N2CCN(c3nc(-c4cncnc4)nc4ccccc34)CC2)cc1	3%	1%	10µM*	8.9µM*
Cc1ccc(Cl)cc1N1CCN(C(=O)C2CCN(S(=O)(=O)Cc3ccccc3)CC2)CC1	11%	2%	13µM*	4.1µM*
COc1ccccc1Nc1ccc(NC(=O)c2cccc([N+](=O)[O-])c2C)cc1	nt	-5%	18µM*	?
CCCCNC(=O)C(=O)NC(C)CCc1ccccc1 (centres undefined)	0%	0%	-18%	-2%
O=C(CS(=O)(=O)Cc1ccccc1)NCc1ccccc1Cl	1%	-3%	17%	-4%
Cc1cc(=O)oc2cc(OCC(=O)N3CCN(C(=O)C4COc5ccccc5O4)CC3)ccc12 (centres undefined)	3%	3%	?	?
Cc1cc(C(=S)N2CCOCC2)c(C)n1-c1ccc(Cl)cc1	3%	-2%	21µM*	21µM*
CCOC(=O)CN1C(=O)N[C@@H](c2cccc(C(F)(F)F)c2)[C@H](C(C)=O)[C@H]1C	12%[12.3 µM]	1%	?	?

Source: PubChem
